Most compounds without a hit are left out; they make up all but 3.3% or so of the library.
esBAF inh – Bmi1 luciferase reporter increase in mESCs, primary screen, esBAF inhibitor project, mouse ES cells, Bmi1 luciferase knock-in, single point. 24 h; 100% = twice the neutral-well signal. reporter increase, % at 12.5 µM. 350,000 compounds, 2% hits; in the data active = activation above about 40%;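 note: 0% = median of the plate's neutral control wells and 100% = double that signal; a rise in the Bmi1 reporter signal indicates esBAF inhibition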
Wnt act – Wnt/beta-catenin pathway activators, primary screen, cell-based, plate reader, single point; Wnt/beta-catenin reporter cell assay, activator; 300,000 compounds, 1.2% hits; activation, % at 9.35 µM; AID 743398, 2014; in the data active = activation above about 30%, passing the limit was not always enough;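 note: 0% = neutral control wells and 100% = positive control wells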
GAA850 FXN act – FXN promoter activators, primary screen, cell-based, luciferase luminescence, HEK293 lucGAA850. HEK293 lucGAA850 FXN promoter luciferase reporter, 24 h; percent of 10 µM SAHA response. activation, % at 6 µM. 360,000 compounds, 0.56% hits. AID 540364, 2011;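 active = activation above the average of all compounds screened plus 3 SD, cutoff fixed separately per campaign, cut at about 7.5% in these data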;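 note: 0% = DMSO wells and 100% = 10 µM SAHA wells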
MITF act – activators of MITF-driven TRPM1 promoter reporter, primary screen, cell-based, SK-MEL-5, luciferase, single point. 300,000 compounds, 0.75% hits. activation, % at 12.5 µM. AID 588334, 2011. SK-MEL-5 TRPM1-promoter luciferase, 24 h; % of positive control, neutral wells = 0;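 active = mean activation of at least 80% with every replicate also reaching 80%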;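 note: 0% = neutral control wells and 100% = parthenolide positive control wells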
Statin myotox sup – suppressors of statin myotoxicity in C2C12 myotubes, primary screen, cell-based, single point, plate reader; C2C12 myotubes + simvastatin, ATP luminescence, 48 h; scaled: DMSO 0, geranylgeraniol control 100; rescue of ATP level, % at 7.49 µM; 330,000 compounds, 0.78% hits; AID 602340, 2012;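 active = mean ATP rescue above about 67%, or every replicate alone reaching that limit, limit read from the data, passing the limit was not always enough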;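 note: myotubes were challenged with 10 µM simvastatin during compound exposure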
GAA30 counter – GAA30 FXN promoter activators, confirmation, counter-screen for GAA850 frataxin promoter activator project, cell-based, luminescence, HEK293, lucGAA30, triplicate | shares compounds with GAA850 FXN act | HEK293 lucGAA30 FXN promoter luciferase, 24 h; DMSO = 0%, 5 µM ipriflavone = 100% | activation, % at 6 µM | 1,900 compounds, 66% hits | AID 588350, 2011;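 active = mean activation above the mean of solvent-only control wells plus 3 SD, cut at about 22% in these data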;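 note: counterscreen of GAA850 promoter hits where activity marks nonselective or luminescence artifacts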
FXN GAA850 conf – FXN GAA850 promoter activators in reporter cells, confirmation, cell-based, luminescence, HEK293 lucGAA850, triplicate; shares compounds with GAA850 FXN act; HEK293 lucGAA850 FXN promoter luciferase reporter, 24 h; 100% = activation by SAHA; activation, % at 6 µM; 1,900 compounds, 86% hits;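 active = mean activation above a set limit taken from the primary screen, cut at about 8% in these data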;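 note: 0% = DMSO wells and 100% = 10 µM SAHA wells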
* marks the source's active call; other numbers are inactive results; ? = inconclusive; . = no result shown.

SMILES	esBAF inh	Wnt act	GAA850 FXN act	MITF act	Statin myotox sup	GAA30 counter	FXN GAA850 conf
COC(=O)Cc1c(C)c2ccc(OCC(=O)N(C)C)cc2oc1=O	-9.8	.	1.8	9.4	-0.1	.	.
C[C@@H]1CN([C@@H](C)CO)C(=O)c2cc(NC(=O)Nc3ccc4c(c3)OCO4)ccc2O[C@@H](C)CCCCO[C@@H]1CN(C)C(=O)Nc1ccccc1	0.4	.	.	.	-12.3	.	.
CC[C@@]12C(=O)N(c3cccc(C)c3)C(=O)N1[C@H](c1ccc(OC)cc1)[C@@H]1C(=O)N(C(C)(C)C)C(=O)[C@@H]12	-3.5	.	11.8*	-1.0	-5.4	29.5*	19.5*
CCOc1c2ccc(C(=O)NCc3ccc(C(F)(F)F)cc3C(F)(F)F)cc2nn1C	5.0	-4.9	0.0	11.1	11.7	.	.
COc1cc(/C=N/Nc2ccccn2)ccc1OCC(C)C	?	7.4	7.8*	89.7*	-10.6	87.0*	38.4*
Fc1ccc(-c2ccc(Nc3cccc(F)c3)nn2)cc1	52.5*	6.2	8.3*	69.2	-58.0	93.3*	30.8*
Cc1ccccc1NC(=O)CCN1C(=O)CSC1=O	4.6	-3.6	-0.4	2.5	9.7	.	.
CCOC(=O)C(CC)n1cnc2c(nnn2-c2ccccc2)c1=O (stereo not given)	10.1	.	-1.5	3.7	-3.0	.	.
COc1ccc(C(=O)Nc2nc3cc4c(cc3s2)OCO4)c(OC)c1	36.2	7.4	6.7	66.7	-26.5	.	.
O=C(C[C@@H]1CC[C@@H](NS(=O)(=O)c2cccc(F)c2)[C@@H](CO)O1)N1CCCCC1	-0.2	.	.	.	-4.6	.	.
COc1ccc(NC(=S)Nc2ccccn2)cc1	58.0*	35.5*	8.3*	?	4.4	108.5*	31.7*
COCc1cn(CC[C@@H]2CC[C@@H](NC(=O)Nc3ccc(OC)cc3)[C@@H](CO)O2)nn1	-4.4	.	.	.	-1.0	.	.
O=C(C[C@H]1C=C[C@H](NS(=O)(=O)c2cccc(F)c2)[C@H](CO)O1)NCc1ccc2c(c1)OCO2	0.4	.	.	.	5.4	.	.
CCOc1ccc(NC(=O)CSc2nccn2C)cc1	?	6.3	2.5	56.2	2.6	.	.
CN(c1ccccc1)c1nc2ccsc2c(=O)s1	46.6*	6.6	7.7*	98.7*	7.2	93.8*	35.7*
Cc1cc(C)nc(NC(=S)Nc2cccc(F)c2)c1	9.8	13.7	1.8	24.8	-22.8	.	.
C[C@H]1CN([C@@H](C)CO)C(=O)c2cc(-c3cccnc3)cnc2O[C@@H]1CN(C)C(=O)NC1CCCC1	-3.1	.	.	.	-6.4	.	.
CCCCOC(=O)Nc1nnc(CC)s1	17.3	.	7.7*	29.5	6.2	51.0*	27.4*
CC(C)NC(=O)Nc1ccc2c(c1)CC(=O)N([C@@H](C)CO)C[C@@H](C)[C@@H](CN(C)C(=O)NC(C)C)O2	3.8	.	.	.	-13.2	.	.
N#Cc1cc2c(nc1SCC(N)=O)CCCCC2	31.8	.	9.6*	73.2	-7.0	108.5*	38.1*
CCOc1cccc(Nc2cc3n(c(=O)n2)CCc2cc(OC)c(OC)cc2-3)c1	-7.4	.	9.6*	.	-5.1	21.8	12.1*
CC[C@@]12C(=O)N(c3cccc(F)c3)C(=O)N1[C@H](c1ccc(OC)cc1)[C@@H]1C(=O)N(C(C)(C)C)C(=O)[C@@H]12	-2.8	-0.9	11.4*	1.4	9.9	43.3*	17.8*
Cc1noc(C)c1NC(=O)Nc1cccc2c1O[C@@H](CN(C)Cc1ccc(-c3ccccc3)cc1)[C@H](C)CN([C@H](C)CO)C2=O	-0.8	.	.	.	?	.	.
O=C(Nc1cccc(Cl)c1)c1ccc2sc([C@@H]3O[C@H](CO)[C@H](O)[C@H](O)[C@H]3O)nc2c1	3.8	.	0.9	.	5.4	.	.
C[C@@H]1CN([C@@H](C)CO)C(=O)c2cc(NC(=O)Nc3cccc4ccccc34)ccc2O[C@@H]1CN(C)S(=O)(=O)c1cn(C)cn1	5.6	.	.	.	-13.2	.	.
